# In PubChem BioAssay AID489025 (Southern Research Specialized Biocontainment Screening …, 2010):
# The campaign covered roughly 2,300 compounds. About 790 (34%) were called active. No rule for the calls is given here. The list shows a part of the results. Entries with a potency or affinity are not part of this list.
# Experiment: THP-1 cell cytotoxicity, dose response, cytotoxicity control for non-replicating M. tuberculosis project (AID 489025)
# Conditions: THP-1 cell viability; series mostly up to 40 µM; viability: at the top concentration
row,SMILES,viability
1,CC1(C)CC(=O)C(C2NCCc3ccccc32)=C(O)C1 (stereo not given),109% (inactive)
2,C/C(CC(=O)Nc1ccc(C)c(Cl)c1)=N\NC(=O)c1ccco1,88.2% (inactive)
3,CCOC(=O)c1cc(COc2cc(Cl)cc(Cl)c2)on1,101% (inactive)
4,Cc1nc2ccc(NC(=O)c3ccc([N+](=O)[O-])cc3[N+](=O)[O-])cc2s1,95.8% (inactive)
5,CCOc1ccc(NC(=O)CCC(=O)N/N=C/c2ccc([N+](=O)[O-])s2)cc1,90.2% (inactive)
6,COc1cccc2cc(C(=O)NCc3ccc(F)cc3)c(=N)oc12,104% (inactive)
7,CC1Cc2cc(/C=C3/SC(=S)NC3=O)ccc2O1 (stereo not given),81.9% (inactive)
8,CC(C)(O)C#Cc1ccc(C(=O)Nc2ccc3c(c2)OCO3)s1,88.2% (inactive)
9,CC(C)n1c(=S)[nH]c2ccccc2c1=O,94.6% (inactive)
10,CCC(C)(C)NC(=O)c1ccc(Br)o1,106% (inactive)
11,O=C(Nc1ccccc1)c1ccc(Br)o1,73.2% (inactive)
12,COc1ccc(C(=O)NN/C(C)=C/C(=O)c2ccccc2)cc1,95.9% (inactive)
13,O=C(O)c1ccccc1C(=O)NNc1ccc(F)cc1,118% (inactive)
14,O=C(NNc1ccc([N+](=O)[O-])cc1)c1ccccc1Cl,100% (inactive)
15,CCOC(=O)COc1ccc(C(=O)NC2CCCCC2)cc1,111% (inactive)
16,O=C(O)c1ccccc1C(=O)NNc1ccc(Cl)cc1,120% (inactive)
17,O=C(COC(=O)C1CCCCC1)Nc1ccccc1OC(F)F,109% (inactive)
18,NC(=O)/C(=N\OC(=O)c1ccco1)c1nc(-c2ccc(Br)cc2)cs1,104% (inactive)
19,O=C(OCc1cccc(F)c1)c1ccc2c(=O)n3c(nc2c1)CCC3,98.6% (inactive)
20,Cc1ccc(/C=C2/C(=O)NC(=O)N(CCc3ccc(F)cc3)C2=O)s1,112% (inactive)
21,Cc1ccc(NC(=O)CN(C)C2CCCCC2)cc1Br,94.8% (inactive)
22,O=C(OCCCCN1C(=O)c2ccccc2C1=O)c1ccc(Br)o1,89.2% (inactive)
23,Nn1c(SCCOc2ccc(Cl)cc2)nnc1-c1cccnc1,82.1% (inactive)
24,Cc1ccc(CC(=O)Nc2ccc(Cl)cn2)cc1,106% (inactive)
25,O=C(Nc1nc2ccccc2n1CCN1CCCC1)c1ccc(Cl)cc1,79% (inactive)
26,Cn1[nH]c(-c2ccccc2)c(/C=N/O)c1=O,111% (inactive)
27,Clc1ccc(Cc2nnc(-c3cccs3)o2)cc1,104% (inactive)

row,SMILES,viability
1,c1cncc(-c2noc(CC3CCCCC3)n2)c1,97% (inactive)
2,CCOC(=O)C(=NCCOC)NNc1cc(Cl)ccc1Cl,92.8% (inactive)
3,CCOc1cccc2cc(C(=O)NCc3ccccc3)c(=N)oc12,113% (inactive)
4,CCc1c(C)c2ccc(OCC(=O)OC)cc2oc1=O,118% (inactive)
5,Cc1cccc2nc(-c3cccnc3)c(NCCC(C)C)n12,76.1% (inactive)
6,CSc1nn(-c2ccc(C(=O)OCC(=O)NC(=O)NC(C)C)cc2)c(=S)s1,98.3% (inactive)
7,CC(=O)Oc1c(-c2ccco2)oc2ccccc2c1=O,82.7% (inactive)
8,O=[N+]([O-])c1ccc2nc(SCc3cn4cc(Cl)ccc4n3)[nH]c2c1,99.3% (inactive)
9,CCOC(=O)COn1c(-c2cccc(Cl)c2)nc2ccc([N+](=O)[O-])cc21,86.9% (inactive)
10,Cc1nc2ccc(Cl)cc2nc(C)/c1=N\O,110% (inactive)
11,O=c1c2c([N+](=O)[O-])cc([N+](=O)[O-])cc2sn1-c1ccc(Br)cc1,90.1% (inactive)
12,N/C(=N\OC(=O)c1cccc(Br)c1)c1ccc([N+](=O)[O-])cc1,102% (inactive)
13,O=c1c2cc(Cl)ccc2nc(-c2ccccc2Cl)n1O,113% (inactive)
14,O=C(Oc1cccc([N+](=O)[O-])c1)c1ccc2c(=O)n3c(nc2c1)CCC3,116% (inactive)
15,CC(=O)c1cc2c(ccc3ccccc32)oc1=O,110% (inactive)
16,CCOc1ncccc1C(=O)OCC(=O)N1CCc2ccccc21,95.2% (inactive)
17,C=C(C)C1CC=C(C)/C(=N/NC(=O)CNc2ccc(OCC)cc2)C1 (stereo not given),92% (inactive)
18,CC(C)OC(=O)c1c2c(n3ccccc13)C(=O)c1ccccc1C2=O,83.2% (inactive)
19,COc1cc(C(=O)ON=C2C=C(C)C(=O)C(C)=C2)cc(OC)c1OC,71.2% (inactive)
20,COc1ccc(CCNc2cc(-c3ccccc3)nc3ncnn23)cc1,79.6% (inactive)
21,Cc1nn2c(NCCN(C)C)c3c(nc2c1-c1ccccc1)CCCC3,71% (inactive)
22,COc1cccc(C(=O)OCn2nnc3ccccc3c2=O)c1OC,88.7% (inactive)
23,O=C(OCn1nnc2ccccc2c1=O)c1ccc(Br)o1,101% (inactive)
24,Cc1cccc(Cn2ccc(NC(=O)c3ccc4c(c3)OCO4)n2)c1,94.6% (inactive)
25,Cc1ccc(NC(=O)COC(=O)CCc2c[nH]c3ccccc23)cc1[N+](=O)[O-],97.8% (inactive)
26,O=C(NCCC1=CCCCC1)c1ccc(F)cc1,86.6% (inactive)
27,Cc1ccc(NC(=O)CNc2ccc(OC(C)C)cc2)cc1,93.2% (inactive)

row,SMILES,viability
1,Cc1ccc(NC(=O)COCC(=O)Nc2ccc(C)cc2)cc1,121% (inactive)
2,COc1ccc(C(=O)C2CCCN(C(=O)c3ccc(CSC)o3)C2)cc1F (stereo not given),106% (inactive)
3,CSc1ccc(C(=O)C2CCCN(Cc3cc4ccccc4[nH]3)C2)cc1 (stereo not given),79.9% (inactive)
4,COC(=O)c1ccccc1NC(=O)C1CC(c2ccc(F)cc2)=NO1 (stereo not given),73.4% (inactive)
5,CC(=O)OCCN(C)c1cc(SC(C)C)c2nonc2c1[N+](=O)[O-],102% (inactive)
6,CCCNC(=O)COC(=O)c1cc2c(=O)n3ccccc3nc2s1,103% (inactive)
7,Cc1csc(=Nc2cccnc2)n1CC1CCCCC1,80.9% (inactive)
8,Cc1ccc2c(CC(=O)OCC(=O)Nc3ccc(Cl)cn3)coc2c1,118% (inactive)
9,O=C(Oc1ccccc1)c1cc2ccccc2o1,136% (inactive)
10,CCc1ccc(OCCCC(=O)Nc2nccs2)cc1,90.2% (inactive)
11,COc1ccc(NC(=O)CO/N=C2/CCCc3nonc32)c(OC)c1,103% (inactive)
12,Cc1cc(C(=O)COc2cccc3cccnc23)c(C)n1C,108% (inactive)
13,O=C(Oc1cccc2cccnc12)c1cccc(-n2cnnn2)c1,97.8% (inactive)
14,O=C(Oc1ccccc1Cl)c1ccc2c(=O)n3c(nc2c1)CCC3,103% (inactive)
15,O=C(Oc1cccc2cccnc12)c1cccc([N+](=O)[O-])c1,109% (inactive)
16,S=c1[nH]c2ccccc2o1,110% (inactive)
17,O=C1CC(N2CCN(Cc3ccccc3)CC2)C(=O)N1CCc1ccccc1 (stereo not given),104% (inactive)
18,O=C1C=CC(=O)N1N(c1ccccc1)c1ccccc1,94.9% (inactive)
19,Cc1c(C(=O)NNC(=O)c2csc(N3CCOCC3)n2)oc2ccccc12,97.8% (inactive)
20,COC(=O)C1=C(C(=O)OC)C(c2cc(Cl)ccc2O)c2sc(=O)[nH]c2S1 (stereo not given),113% (inactive)
21,O=c1oc2ccccc2c2c1nnn2CCO,93.3% (inactive)
22,Clc1cccc(-c2ccc(CNCc3ccccn3)o2)c1,114% (inactive)
23,Cc1ccc(-c2cc(C(F)(F)F)n3nc(C(=O)NCCCn4ccnc4)cc3n2)cc1C,113% (inactive)
24,Fc1ccc(-c2ccc(CNCc3ccccn3)o2)cc1Cl,83.4% (inactive)
25,c1ccc(-c2nc(NCCCn3ccnc3)c3ccccc3n2)cc1,89.2% (inactive)
26,Clc1ccc(-c2ccc(CNCc3ccccn3)o2)cc1,74.1% (inactive)
